# Counter-ions that a name gives are not always drawn.
# Test system: thyroid hormone receptor (endogenous TRα and TRβ)
# Design: species or system GH3-TRE-Luc (rat pituitary); GH3-TRE-Luc luciferase reporter, antagonist mode against 1 nM T3, loss of signal, qHTS
# Conditions: read-out: Average AC50 (uM) GH3-TRE-Antag, antagonist mode, 1 nM T3, no GH3 cytotoxicity hit
row,SMILES,AC50 [µM]
1,CCCCNc1c(C(=O)OCC)c(C)nc2c1cnn2CC [Tracazolate hydrochloride],42.6
2,CCCCCCCCCCCCNC(=N)N [Dodine],2.89
3,N#CC(c1ccc(Cl)cc1)c1c(Cl)cc(-n2ncc(=O)[nH]c2=O)cc1Cl (centres unmarked) [Diclazuril],4.7
4,CCOC(=O)n1ccn(C)c1=S [Carbimazole],> 20
5,"CCCCOCCOC(=O)COc1cc(Cl)c(Cl)cc1Cl [2,4,5-T-butotyl]",80.4
6,O=C(C[C@H]1NCCC[C@@H]1O)Cn1cnc2cc(Br)c(Cl)cc2c1=O (racemic) [Halofuginone hydrochloride],46.9
7,Cc1ccccc1CO[C@@H]1C[C@@]2(C(C)C)CC[C@]1(C)O2 (racemic) [Cinmethylin],38.4
8,CCCCCCCC/C=C/CCCCCCCC(=O)OCCO [Polyoxyethylene monoleate],81.3
9,"CCCCNC1CC(C)(C)NC(C)(C)C1 [N-Butyl-2,2,6,6-tetramethylpiperidin-4-amine]",60.2
10,CC(=O)[C@H]1CC[C@H]2[C@@H]3C=CC4=CC(=O)CC[C@@]4(C)[C@@H]3CC[C@]12C [Dydrogesterone],9.99
11,CC(C(=O)O)c1ccc(-c2ccccc2)c(F)c1 (centres unmarked) [Flurbiprofen],> 20
12,CCCN(CCC)C(=O)Cc1c(-c2ccc(Cl)cc2)nc2ccc(Cl)cn12 [Alpidem],25.1
13,Clc1ccc(C2(Cn3cncn3)CC(Br)CO2)c(Cl)c1 (centres unmarked) [Bromuconazole],72.5
14,CC(C)CCCCCCCCCCCCCCC(=O)O [Isooctadecanoic acid],16.3

# Source: article PMC6792352, “Limited Chemical Structural Diversity Found to Modulate Thyroid Hormone Receptor in the Tox21 Chemical Library” (Environmental Health Perspectives, 2019)
